The sample as a whole holds a higher share of hits than the screen did.
HT1080NT lethal = kills 2HG-producing HT-1080-NT fibrosarcoma cells. HT-1080-NT fibrosarcoma viability, CellTiter-Glo ATP luminescence, 48 h. Potency, µM (series often up to 46.1 µM), without a hit: at the highest dose activity, negative = less viability, actives largely listed as cytotoxic. 360,000 tested, 1.6% active;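 further: NT is the 2HG producing partner of a matched IDH1 knockdown line; potency means the concentration at half of the fitted maximal effect; 0% = DMSO-treated cells and -100% = media-only wells without cells; nearly all actives have a fitted effect of over 55% in size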
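Toxicity toward the 2HG-producing NT line was scored as %Activity, normalised to DMSO and no-cell wells, from CellTiter-Glo luminescence after 48 hours' treatment.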
TDP1 cell noCPT = qHTS for Inhibitors of human tyrosyl-DNA phosphodiesterase 1 (TDP1): qHTS in cells in absence of CPT. DT40 Tdp1-/- hTDP1 cells, no CPT, ATP luminescence, 48 h. 420,000 tested, 15% active. AID 686978, 2013. Potency, µM (top dose mostly 46.2 µM), inactives show top-dose activity change, negative = growth inhibition, usual class: inhibitors; further: potency means the concentration at half of the fitted maximal effect; nearly all actives have a fitted effect of over 55% in size
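A cellular qHTS used chicken DT40 cells lacking endogenous Tdp1 but carrying stably transfected human TDP1. Compounds were applied without camptothecin, and cell growth kinetics were judged by ATP-dependent luminescence after ≥48 hr.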
HT1080 IDH1KD tx = HT-1080 IDH1 knockdown cell toxicity (counter line); HT-1080 IDH1 knockdown viability, ATP luminescence, 48 h; Potency, µM (top dose mostly 46.1 µM), without a hit: at the top dose activity, negative = toxicity, actives largely listed as cytotoxic; 360,000 tested, 2% active; AID 686971;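 further: potency means the concentration at half of the fitted maximal effect; 0% = DMSO wells and -100% = cell-free medium wells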
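After a 2 h attachment period, IDH1KD HT-1080 cells took pin-transferred compound for 48 h at 37 °C; ATP-based luminescence after 10 min room-temperature reagent incubation reported viability.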
ALOX12 inh = blocks human arachidonate 12S-lipoxygenase; AID 1671190; purified 12hLO, xylenol orange hydroperoxide absorbance; Potency, µM (highest dose often 108 µM), for the others: top-dose activity change, negative = inhibition, actives largely listed as inhibitors; 580,000 tested, 1.1% active; further: potency means the concentration at half of the fitted maximal effect
Target sequence (P18054 whole entry, looked up): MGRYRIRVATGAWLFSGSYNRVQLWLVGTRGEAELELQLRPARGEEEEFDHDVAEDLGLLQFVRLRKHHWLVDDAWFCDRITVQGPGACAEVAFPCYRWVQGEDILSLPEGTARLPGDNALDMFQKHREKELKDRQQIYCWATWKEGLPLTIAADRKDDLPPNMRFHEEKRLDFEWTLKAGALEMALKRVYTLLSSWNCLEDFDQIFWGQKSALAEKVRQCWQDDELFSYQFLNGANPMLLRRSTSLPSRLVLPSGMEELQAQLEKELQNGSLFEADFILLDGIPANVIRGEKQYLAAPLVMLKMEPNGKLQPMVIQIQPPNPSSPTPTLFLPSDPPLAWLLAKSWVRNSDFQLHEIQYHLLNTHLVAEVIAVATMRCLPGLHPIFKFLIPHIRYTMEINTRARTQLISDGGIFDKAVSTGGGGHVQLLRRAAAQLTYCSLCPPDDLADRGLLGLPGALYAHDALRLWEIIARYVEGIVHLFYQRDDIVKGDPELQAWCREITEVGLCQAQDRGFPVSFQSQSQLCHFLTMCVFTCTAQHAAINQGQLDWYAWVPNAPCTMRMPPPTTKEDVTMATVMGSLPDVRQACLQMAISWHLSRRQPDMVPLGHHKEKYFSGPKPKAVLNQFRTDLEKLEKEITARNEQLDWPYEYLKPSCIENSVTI
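Purified human 12hLO at 150 nM in 25 mM Hepes, 0.01% Triton X-100, pH 7.0, preincubated 15 min at room temperature with compound. Reaction started with 40 uM arachidonic acid, 30 min at room temperature. Hydroperoxide measured by Fe-xylenol orange, 573/405 nm absorbance ratio.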
IL-1B inflam inh = inflammasome signaling inhibition, IL-1 beta readout | AID 743279 | 360,000 tested, 4.7% active | activity change, % at 57.5 µM | THP-1 LPS/ATP IL-1B secretion, AlphaLISA, 16 h; hits give low values; in the data active means activity change below about -50%; inconclusive means mostly about -30% to -49%
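Secreted IL-1B measured by AlphaLISA bead assay after 16 h compound exposure of THP-1 cells; compounds (final up to 57.5 uM) added 1 h before LPS (250 ng/mL) and ATP (1.25 mM) stimulation; lower signal means less secretion.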
DT40 TDP1 CPT = growth inhibition of DT40 Tdp1-/-;hTDP1 cells with camptothecin (screen for TDP1 inhibitors); Potency, µM (top dose mostly 46.2 µM), for the others: at the highest dose activity change, negative = growth inhibition, hits mostly inhibitors; 420,000 tested, 12% active; chicken DT40 Tdp1-/-;hTDP1 cells + 20 nM CPT, ATP luminescence, 48 h; AID 686979; further: potency means the concentration at half of the fitted maximal effect; nearly all actives have a fitted effect of over 55% in size
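Chicken DT40 Tdp1-/- cells stably complemented with human TDP1 were seeded at 400 cells/well in medium containing 20 nM camptothecin, exposed to pin-transferred compounds, and grown at 37 °C for at least 48 hr. Viability was read as ATP luminescence.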
An asterisk follows results filed as active; ? = inconclusive; . = not tested or not shown; [ ] = dose if it differs, or a comment. Unless noted, the call rests on the fitted dose curve; in most records, active means well fitted curve in the direction sought with a large enough effect; inconclusive means small, poorly fitted or top-dose-only effect, or another doubt; inactive means no such curve, though single readings can be large; an effect the other way counts as inactive or inconclusive. Unless noted, on the % scale 0 is the no-effect control and ±100 the full control effect.

SMILES	HT1080NT lethal	TDP1 cell noCPT	HT1080 IDH1KD tx	ALOX12 inh	IL-1B inflam inh	DT40 TDP1 CPT
CC(=O)c1ccc(Nc2ccc3cc(S(=O)(=O)N4CCCC4)ccc3n2)cc1	.	?	.	?	.	20.6µM*
CCOc1ccc(S(=O)(=O)Nc2nc3ccccc3nc2Cl)cc1	-0.9%	20.6µM*	0.0%	0.0%	61.0	?
CCCCN(C)CCCNC(=O)Cn1cc2c(n1)-c1c(oc(C(=O)N3CCCC3)c1C)CC2	7.7%	?	-1.2%	-1.8%	9.7	?
C=C(C(=O)c1ccccc1)C(c1ccccc1)C(C)C(=O)c1ccccc1 (stereo not given)	?	?	?	10.9%	-96.9*	?
CCn1cc(S(=O)(=O)N2CCCC(Cc3ncc(C)n3CC3CC3)C2)cn1 (stereo not given)	.	.	.	51.2%	.	.
Cc1cc(C)c(S(=O)(=O)Nc2nnc(C)s2)c(C)c1	-1.2%	18.4µM*	-0.9%	-10.9%	11.7	14.6µM*
CC1(C(=O)NCc2cccnc2)CCCc2cnc(NCc3ccccc3)nc21 (stereo not given)	.	.	.	-3.4%[176 µM]	.	.
CCOC(=O)c1cc(-c2ccc(C)cc2)n(CC(=O)Nc2ccc(OC)cc2OC)c1C	.	?	.	-2.7%	.	23.1µM*
Cc1cccc(Oc2nc3c(C)cccn3c(=O)c2/C=C(\C#N)c2nc3ccccc3[nH]2)c1	.	-5.1%	.	-22.3%	.	-13.3%
CC(C)CC(NC(=O)OCc1ccccc1)C(=O)NC(Cc1ccccc1)C(=O)CCl (stereo not given)	?	2.91µM*	?	-29.8%	-99.7*	4.61µM*
CCOC(=O)CNC(=O)CSc1nc(Cc2cccs2)nc2ccccc12	-14.6%	?	-1.6%	13.4%	-10.9	?
CCN(CC)S(=O)(=O)c1ccc2c(c1)nc(SCC(=O)Nc1ccc(F)c(F)c1)n2CC	.	.	.	53.3%	.	.
CN1CCN(C(c2ccc(C(F)(F)F)cc2)c2ccc3cccnc3c2O)CC1 (stereo not given)	-21.3%	8.2µM*	?	17.8µM*	-85.0*	8.2µM*
Cc1cccc(N2C(=O)CC(Sc3ccccc3C(=O)O)C2=O)c1 (stereo not given)	16.7%	?	12.8%	-23.2%	-11.8	?
COc1cc(OC)c2cc(C(=O)N/N=C/c3cccc(OC)c3O)[nH]c2c1	?	6.51µM*	9.2µM*	-1.5%	114.0	14.6µM*
CN(C)CCNC(=O)c1onc(CSc2ccc(F)cc2)c1C(=O)NCCN(C)C	-20.3%	-17.7%	-16.9%	1.2%	-6.4	-8.1%
O=[N+]([O-])c1ccccc1S(=O)(=O)NC1CCCCCCC1	-4.8%	16.4µM*	-2.7%	-14.1%	3.8	-22.3%
COc1ccc(NC(=O)C2Cc3c(-c4ccc(NC(C)=O)cc4)ccnc3O2)cc1OC (stereo not given)	-20.9%	?	-25.0%	?	-29.8	?
O=C(NC(=S)Nc1ccc2c(c1)OCCO2)c1ccccc1F	7.2%	7.4%	10.3%	-26.2%	?	-24.0%
COCCN1C(=O)CC[C@]2(C(=O)NCc3cccnc3)CCCC[C@@H]12	.	.	.	-1.1%	.	.
O=C(Nc1ccc2c(c1)[nH]c(=O)c1ccccc12)C(F)(F)F	1.2%	-26.0%	-7.3%	0.4%	-9.4	?
CCN(c1ccccc1)S(=O)(=O)c1ccc2c(c1)OCCO2	5.1%	?	-1.4%	68.4%	54.7	16.4µM*
COc1cccc(CNC(=O)C2Cn3cccc3C(=O)N2)c1 (stereo not given)	.	.	.	11.6%	.	.
O=C(c1cc(C(F)(F)F)cc(C(F)(F)F)c1)N1CCC2(CC1)CN(c1ncccn1)C2	.	?	.	-7.0%[57.4 µM]	.	?
CN1[C@@H](CCC(=O)NCc2ccc(F)cc2)CNC(=O)[C@@H]2[C@H]1CCN2Cc1nc2ccccc2n1C	.	.	.	36.0%	.	.
SMILES	HT1080NT lethal	TDP1 cell noCPT	HT1080 IDH1KD tx	ALOX12 inh	IL-1B inflam inh	DT40 TDP1 CPT
FC(F)(F)c1cccc(NCc2n[nH]c(=S)n2C2CCCCC2)c1	-7.5%	13µM*	-2.8%	?	-13.9	?
CCCOc1ccc(CNC(=S)N/N=C/c2ccc([N+](=O)[O-])cc2)cc1	?	20.6µM*	?	0.0%	-7.4	?
O=C(NC1C2CC3CC(C2)CC1C3)c1cc(-c2cccnc2)nc2ccc(Cl)cc12 (stereo not given)	.	.	.	-6.6%	.	.
COc1ccccc1CN(C)C(=O)C(NC(=O)Cc1cccc2ccccc12)C(C)C (stereo not given)	-30.1%	23.1µM*	-29.5%	-18.1%	-61.6*	?
Cc1c(NC(=O)/C(C#N)=C/c2ccc(-c3cccc(Cl)c3)o2)c(=O)n(-c2ccccc2)n1C	-29.5%	20.6µM*	-20.9%	?	-11.8	?
CCOc1ccc(CN(C)C(=O)[C@H](Cc2ccccc2)NC(=O)OCc2ccccc2)cc1OC	-1.4%	20.6µM*	-21.3%	2.2%	-76.8*	?
CC(=O)Nc1ccccc1C(=O)C(=O)Nc1ccc(C(=O)N2CCOCC2)cc1	-0.9%	-17.4%	-4.4%	-5.8%	-2.8	-3.3%
O=C(Nc1cccnc1)C(Cc1ccccc1)n1cccc1 (stereo not given)	-7.7%	-15.0%	-12.7%	18.5%	0.0	?
C=Cc1ccc(C(=O)N2CCc3c(cnc(C)c3CNC(=O)c3ccc4c(c3)OCO4)C2)cc1	.	-19.3%	.	-7.6%	.	-1.1%[9.04 µM]
O=S(=O)(Nc1nc2ccccc2nc1Nc1ccc(F)cc1)c1ccccc1	.	.	.	2.2%	.	.
CC(C)NC(=O)CSCc1c(Cl)cccc1Cl	7.3%	14.6µM*	-1.2%	72.9%	-7.8	?
CCC(O)(CC)C(=O)NN(C(=O)CCl)c1ccccc1	0.1%	14.6µM*	?	-29.4%	-81.6*	13µM*
CCC(C)Oc1cc(-c2ccnc(Nc3cccc(Cl)c3)n2)ccn1 (stereo not given)	-26.5%	?	?	-21.3%	-85.8*	?
CC(C)NC(=O)C1C(c2ccccc2)=Nc2ccccc2N1C(=O)c1ccc(C(F)(F)F)cc1 (stereo not given)	8.4%	?	1.4%	-63.2%	1.1	?
Cc1ccc(C(=O)N2CCCC(N3CCN(c4cccc(C(F)(F)F)c4)CC3)C2)s1 (stereo not given)	?	6.51µM*	-23.7%	31.5%	-9.5	1.3µM*
CC(C)(Cc1cc(=O)c2ccccc2[nH]1)C1CCCCC1	.	.	.	-22.5%	.	.
Cc1cccc(-c2c3c(=O)n(C)c(=O)n(C)c3cn2C(C)(C)C)c1	-22.2%	-11.4%	-8.0%	-24.7%	7.0	-19.5%

High-throughput results deposited in PubChem BioAssay by National Center for Advancing Translational Sciences (NCATS).
